Compound activity deposited in PubChem BioAssay by National Center for Advancing Translational Sciences (NCATS).
Shiga toxin inh – blocks Shiga toxin action in Vero cells. Vero cells, Shiga toxin protein synthesis inhibition reporter. inhibition, % at 38.7 µM. hit rate 9.2% among 290,000; in the data active means inhibition mostly above about 28%, no sharp cut-off; inactive means mostly below about 43%; further: 0% is about no effect
LmPK inhibitor – blocks Leishmania mexicana pyruvate kinase activity. Potency, µM (highest dose often 57.5 µM), for inactives: at the highest dose activity change, negative = inhibition, usual class: inhibitors. hit rate 0.37% among 290,000. purified LmPK, Kinase-Glo ATP luminescence, 1 h. Q27686; further: potency means the concentration at half of the fitted maximal effect; on the % scale 0 is the no-effect control and ±100 the full control effect
Target sequence (Q27686 whole entry, looked up): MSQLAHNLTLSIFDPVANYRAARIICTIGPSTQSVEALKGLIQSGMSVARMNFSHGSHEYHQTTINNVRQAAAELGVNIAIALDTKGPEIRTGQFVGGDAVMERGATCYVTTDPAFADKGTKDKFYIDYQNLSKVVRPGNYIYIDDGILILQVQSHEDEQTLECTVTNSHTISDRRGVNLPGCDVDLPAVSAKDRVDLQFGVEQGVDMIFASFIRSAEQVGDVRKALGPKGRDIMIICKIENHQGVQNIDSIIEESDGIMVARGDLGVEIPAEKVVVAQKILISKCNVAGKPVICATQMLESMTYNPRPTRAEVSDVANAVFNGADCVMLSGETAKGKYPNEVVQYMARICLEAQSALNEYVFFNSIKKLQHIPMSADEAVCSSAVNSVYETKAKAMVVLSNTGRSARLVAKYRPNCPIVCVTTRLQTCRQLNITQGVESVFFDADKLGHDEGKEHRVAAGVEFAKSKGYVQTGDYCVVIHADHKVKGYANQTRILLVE
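Kinase-Glo luminescence read after 1 h RT reaction of 0.1 nM LmPK with 0.5 mM PEP and 0.1 mM ADP. Activity scaled between uninhibited and enzyme-free controls.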
Pf growth 96h – inhibits malaria parasite growth, 96 h | hit rate 6.9% among 320,000 | Potency, µM (highest dose often 28.7 µM), for inactives: top-dose activity change, negative = inhibition, usual class: inhibitors | P. falciparum luciferase reporter growth, 96 h | AID 504834; further: potency means the concentration at half of the fitted maximal effect; on the % scale 0 is the no-effect control and ±100 the full control effect
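Erythrocytes infected with luciferase-expressing P. falciparum were dispensed at 2% hematocrit and 0.05% parasitemia (final), then incubated with compounds 96 hours at 37 C in 5% CO2. Luminescence after detection reagent addition reported growth.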
CHX counter – counter-screen for Shiga toxin inhibitors: cycloheximide protein synthesis inhibition; cell reporter, cycloheximide protein synthesis inhibition counterscreen; AID 2314; hit rate 12% among 300,000; max response, %; in the data active means max response mostly above about 13%, no sharp cut-off; inactive means mostly below about 14%; further: read at 38.3 µM for the half of the compounds with a filed dose; 0% is about no effect
Pf growth 48h – inhibits P. falciparum growth in the first generation, 48 h; P. falciparum luciferase growth in erythrocytes, 48 h; Potency, µM (top dose mostly 28.7 µM), for the others: at the highest dose activity change, negative = inhibition, actives largely listed as inhibitors; hit rate 5.9% among 310,000; AID 504832; further: potency means the concentration at half of the fitted maximal effect; on the % scale 0 is the no-effect control and ±100 the full control effect
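Luciferase-expressing P. falciparum in infected erythrocytes (2% hematocrit, 0.1% parasitemia final) in RPMI 1640/0.5% Albumax were exposed to compound for 48 hours at 37 C, 5% CO2; growth read as luminescence.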
Active calls of the source: *; u = inconclusive; x = no result given; + = active, no number; ! = repeats disagree; [ ] = dose if it differs, or a comment. In the library only some 22% were active in any assay of this set; here they are far more common. Unless noted, the call rests on the fitted dose curve; in most records, active means well fitted inhibition curve with a large enough effect; inconclusive means small, poorly fitted or top-dose-only effect, or another doubt; inactive means no such curve, though single readings can be large or run the other way.

SMILES	Shiga toxin inh	LmPK inhibitor	Pf growth 96h	CHX counter	Pf growth 48h
O=C(N/N=C\c1cc(Br)cs1)c1ccncc1	36	-3%	-12%	1	u
COCC1CCN(C(=O)C2CCN(c3nc(-c4ccccc4)nc4c3CCC4)CC2)C1 (stereo not drawn)	-6	6%	u	-2	7.4µM*
Cc1ccc(N(C(=O)CNC(=O)c2ccco2)C(C(=O)NC2CCCCC2)c2ccncc2)c(C)c1 (stereo not drawn)	6	-6%	-6%	-10	12µM*
Cc1cc2c(cc(C(=O)OC(C(=O)NCC3CCCO3)C(C)C)n2C)o1 (stereo not drawn)	34	-9%	u	15*	25%
CCOc1cccc2sc(=NC(=O)c3ccco3)n(CC(=O)OC)c12	68*	-4%	-28%	37*	u
CCn1ccnc1CN(C)C(=O)CC1C(=O)NCCN1Cc1c(F)cccc1Cl (stereo not drawn)	-3	1%	10µM*	-2	48%
COC(=O)C1=C(c2cccc(OCc3ccccc3)c2)C[C@@H]2CC[C@H]1N2C(=O)NCc1cc(C)oc1C(F)(F)F	x	x	u	x	4.7µM*
CC(C)CC(=O)Nc1cccc(-c2csc(-c3ccccc3)n2)c1	+	6%	6.6µM*	39*	u
Cc1ccc(-n2nc(C)cc2NC(=O)COc2cc(C)cc3oc(=O)c4c(c23)CCC4)cc1	-13	2%	9.3µM*	14	u
CSc1ccccc1NC(=O)COc1ccccc1C	47*	-12%	94%	27*	6%
CNC(=O)c1cc(NC(=O)CCn2nc(-c3ccc(C)cc3)c3ccccc3c2=O)ccc1OC	-8	-5%	u	-2	0%
Cc1ccc(C(C)C)cc1OCCn1cncn1	-1	-12%	0%	-2	0%
N#CCCn1cc(C(N)=O)c(-c2ccc3ccccc3c2)n1	-4	3%	u	5	u
N#Cc1ccccc1S(=O)(=O)N1CCN(C(=O)CCC2CCCC2)CC1	x	x	u	x	0%
COc1cc2c(cc1OC)-c1cc(NC3CCCCC3)nc(=O)n1CC2	-6	10%	u	-4	u
O=C(c1cnn(-c2ccccc2)c1-n1cccc1)N1CCN(C2CCCCC2)CC1	-10	8%	141%	-2	-11%
CCN(CC)S(=O)(=O)c1ccc2c(c1)N(CC(=O)Nc1ccc(NC(C)=O)cc1)C(=O)CO2	6	1%	u	-2	10%
CC(=O)Nc1ccc(S(=O)(=O)Nc2ccccc2C(=O)N2CCCCC2)cc1	-17	-2%	0%	-6	-25%
COc1ccccc1C1C2=C(N=C3SCC(=O)N31)c1ccccc1CC2 (stereo not drawn)	23	0%	u	-2	u
COc1ccccc1CNS(=O)(=O)c1ccc2c(c1)NC(=O)CO2	-16	-13%	u	-12	23%
O=c1oc2ccccc2cc1-c1ccccc1	42	-13%	-6%	30*	49%
CCOc1ccc(-c2csc3nc[nH]c(=O)c23)cc1	110*	0%	u	30*	0%
O=C(CCc1c[nH]c2ccccc12)N[C@@H](Cc1c[nH]c2ccc(O)cc12)C(=O)O	-2	-4%	4.7µM*	1	3.7µM*
O=Cc1ccc(OCc2nnc(-c3ccccc3Br)o2)cc1	57*	4%	17%	21	9%
O=C1NC2(CCCCCC2)C(=O)N1Cc1ccc(Br)cc1	-10	7%	25%	-1	4%
SMILES	Shiga toxin inh	LmPK inhibitor	Pf growth 96h	CHX counter	Pf growth 48h
O=C1N(c2ccccc2)C(c2cccnc2)N2CCCN12 (stereo not drawn)	26	-7%	100%	11	18%
CC[N+](C)(CC)CCC(c1ccccc1)C1CCCCC1 (stereo not drawn)	-5	1%	u	-1	6.6µM*
CCOc1cc(S(=O)(=O)NCCCn2ccnc2)ccc1Cl	x	1%	7%	1	u
CC(=O)Nc1ccc(NC(=O)CCOc2ccccc2C)cc1	24	-4%	29%	-3	8%
O=c1[nH]c(/C=C/c2ccccc2)c([N+](=O)[O-])c(=O)[nH]1	-12	-11%	10µM*	-3	8%
CCc1cccc(NC(=O)Cn2c(=O)n(CCC(=O)NCC3CCCO3)c(=O)c3cc(OC)c(OC)cc32)c1 (stereo not drawn)	-6	13%	-14%	-4	-9%
O=C(NC1CCCCC1)C(c1cccnc1)N(CCc1ccccc1)C(=O)Cc1cccs1 (stereo not drawn)	-4	-1%	21%	-4	13µM*
CC(C)c1ccccc1NC(=O)COC(=O)/C=C/c1cccc([N+](=O)[O-])c1	27	-1%	58%	-3	45%
O=C(CN1C(=O)COc2ccc(S(=O)(=O)N3CCCC3)cc21)Nc1cccc(F)c1	-11	-4%	u	0	0%
O=C1Nc2ccccc2C(=O)N2C[C@@H](O)C[C@H]12	-3	-5%	17%	0	19%
CCOc1ccc(Nc2nc(N(C)c3ccccc3)nc(N)c2[N+](=O)[O-])cc1	16	-3%	9%	-1	20%
COc1cccc(CNC(=O)CN(C)S(=O)(=O)c2ccc3c(c2)n(C)c(=O)c(=O)n3C)c1	10	1%	u	2	u
Cc1cccnc1-n1c(CCN2C(=O)c3ccccc3C2=O)nc2ccccc2c1=O	23	2%	3.3µM*	4	u
CCCCCc1cc(=O)oc2c(C(CCN3CCCCC3)c3cc(OC)c(OC)c(OC)c3)c(OC)cc(OC)c12 (stereo not drawn)	-9	4%	2.3µM*	6	5.2µM*
CCC(=O)N1CCC(c2ccc(OC)cc2)=N1	38*	-5%	74%	36*	48%
OCC1(Cc2ccccc2)CCN(Cc2ccc(C(F)(F)F)cc2)CC1	-8	3%	0%	-2	u
COc1ccc(-c2nn(-c3ccccc3)cc2C(=O)OCC(=O)c2ccc(C)c([N+](=O)[O-])c2)cc1	-13	0%	u	-1	10µM*
N[C@@H](Cc1ccc(O)cc1)c1nnc([C@H](CO)NC(=O)C2CCNCC2)o1	-10	5%	23%	-2	2%
COc1cc2c(cc1OC)C(COc1ccc([N+](=O)[O-])cc1)NCC2 (stereo not drawn)	-5	5%	9%	-3	13%
O=C(c1ccc(S(=O)(=O)N2CCCCC2)cc1)N1CCCC(C(F)(F)F)C1 (stereo not drawn)	x	x	2%	x	-18%
CCCOc1ccccc1N1C(=O)CC(N(O)c2ccccc2)C1=O (stereo not drawn)	28	6%	20%	14*	1%
COc1cc(C(=O)OCC(=O)N2CCC(Cc3ccccc3)CC2)cc(OC)c1OC	x	x	-1%	x	-20%
Cn1nccc1C(=O)Nc1ccc2c(c1)OCO2	107*	-26%	14%	28*	129%
COc1c(C)cccc1C(=O)Nc1ccc(N2CCN(S(C)(=O)=O)CC2)cc1	96*	0%	9%	35*	163%
C=CCn1c(C)nc2c(cnn2-c2ccccc2)c1=O	19	-2%	-23%	14*	0%
CS(=O)(=O)c1ccc(Cl)c(NC(=O)CCl)c1	3	2%	u	13	9.3µM*
Cc1cccc(/C=N/n2c(C)nc3ccccc3c2=O)c1	100*	-1%	50%	22*	17%
Cc1ccc(NC(=O)CN(C)C(=O)c2cc(S(=O)(=O)N(C)C)ccc2N2CCCC2)cc1	x	x	u	x	-12%
